# According to PubChem BioAssay:
# Active and inactive are the calls of the source.
# Experiments:
# [1] = test system: Plasmodium falciparum Sir2 (PF13_0152, Sir2A); assay: Plasmodium falciparum Sir2A binding compounds – biochemical, small-molecule microarray, 635 nm fluorescence, primary screen (AID 1098); settings: fluorescence 635 nm, higher = more signal;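 also: score merges spot fluorescence intensity with its signal-to-noise ratio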
# [2] = probe aDKK1 binding to arrayed compounds – biochemical, biotinylated probe, 635/667 nm fluorescence, primary screen (AID 1099); settings: small-molecule microarray, higher = more signal;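 also: score merges 667nm spot fluorescence with signal to noise across triplicate slides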
# [3] = probe aCHRDL2 binding to arrayed compounds – biochemical, biotinylated probe, 635/667 nm fluorescence, primary screen (AID 1100); settings: small-molecule microarray, higher = more signal
# [4] = change in splice reporter luminescence, either direction, cell-based, HEK293, spliceosome inhibition project, primary screen (AID 1101); settings: HEK293 splicing luciferase reporter, 24 h, higher = more signal, called active from +8 up or from −8 down;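 also: HEK293 cells carrying a splicing-competent luciferase reporter gene; test concentration not given here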
# [5] = molecular target: Fibroblast growth factor 10 (Homo sapiens) (UniProt O15520); assay: compounds binding fibroblast growth factor 10 – biochemical, small-molecule microarray, 635 nm fluorescence, primary screen (AID 1102); settings: FGF10 binding, fluorescence 635 nm, higher = more signal
# [6] = test system: glycogen synthase kinase-3 (GSK3A per assay name; protocol says GSK3B); assay: compounds binding glycogen synthase kinase-3 – biochemical, small-molecule microarray, 635 nm fluorescence, GSK3A, primary screen (AID 1103); settings: fluorescence 635 nm, higher = more signal; also: the record names both GSK3A and GSK3B
# [7] = molecular target: Epidermal growth factor receptor (Homo sapiens) (UniProt P00533); assay: compounds binding epidermal growth factor receptor – biochemical, small-molecule microarray, 635 nm fluorescence, primary screen (AID 1104); settings: EGFR binding, higher = more signal;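 also: score merges 667 nm emission intensity with spot signal to noise over triplicate slides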
# [8] = molecular target: Follistatin-related protein 3 (Homo sapiens) (UniProt O95633); assay: compounds binding follistatin-related protein 3 – biochemical, small-molecule microarray, 635 nm fluorescence, primary screen (AID 1105); settings: FSTL3 binding, higher = more signal;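 also: score merges emission near 667 nm and signal to noise per printed spot across three slides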
# [9] = molecular target: Dickkopf-related protein 1 (Homo sapiens) (UniProt O94907); assay: small molecules binding DKK1 protein – biochemical, small-molecule microarray, 635 nm fluorescence scan, primary screen (AID 1106); settings: higher = more signal;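 also: score merges emission near 667 nm with signal to noise over three replicate slides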
# [10] = test system: Inhibin beta A chain (activin A); assay: small molecules binding activin A – biochemical, small-molecule microarray, 635 nm fluorescence scan, primary screen (AID 1107); settings: INHBA, higher = more signal;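 also: mouse activin A protein probed at 4.33 µg/mL on printed slides; score merges bound-protein fluorescence near 667 nm with spot signal-to-noise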
# [11] = test system: Human papillomavirus type 1a protein E7 (residues 44-93); assay: small molecules binding HPV E7 44-93 – biochemical, small-molecule microarray, residues 44-93, 635 nm fluorescence, primary screen (AID 1108); settings: fluorescence 635 nm, higher = more signal;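 also: E7 fragment applied at 1 µg/mL in TBST for 1 h at 4 C; score combines spot fluorescence with its signal to noise ratio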
# [12] = hepatitis C replication reporter changes, two-sided – Huh7 cells, luciferase reporter, HCV replication inhibitor project, primary screen (AID 1109); settings: Huh7 HCV replicon luciferase reporter, 48 h; higher = more signal;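 also: huh7 hepatoma cells harbouring a luciferase neomycin HCV replicon reporter; luciferase luminescence as measure of HCV replicon replication; test concentration not given here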
# [13] = molecular target: Left-right determination factor 2 (Homo sapiens) (UniProt O00292); assay: small molecules binding LEFTY2 protein – biochemical, small-molecule microarray, 635 nm fluorescence scan, primary screen (AID 1110); settings: higher = more signal
# [14] = molecular target: Calmodulin-1 (Homo sapiens) (UniProt P0DP23); assay: small molecules binding calmodulin-1 with EGTA – biochemical, small-molecule microarray, Cy5-labelled CALM1, profiling panel (AID 1111); settings: Cy5-CALM1 binding fluorescence, higher = more signal;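 also: labelled calmodulin applied in Tris saline Tween buffer holding calcium plus EGTA and DTT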
# [15] = molecular target: Calmodulin-1 (Homo sapiens) (UniProt P0DP23); assay: small molecules binding Ca-loaded calmodulin-1 – biochemical, small-molecule microarray, Cy5-labelled CALM1, plus calcium, artefact control for SMM control-protein annotation, profiling panel (AID 1112); settings: Cy5-CALM1 binding fluorescence, higher = more signal;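 also: score merges spot fluorescence with signal to noise from triplicate slides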
# [16] = probe aWnt5a binding to arrayed compounds – biochemical, biotinylated probe, 635/667 nm fluorescence, primary screen (AID 1113); settings: small-molecule microarray, higher = more signal;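 also: score merges 667 nm fluorescence intensity with signal-to-noise per printed feature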
# [17] = probe aShh binding to arrayed compounds – biochemical, biotinylated probe, 635/667 nm fluorescence, primary screen (AID 1114); settings: small-molecule microarray, higher = more signal;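 also: probe is biotin-labelled aShh protein from a stem cell growth factor screen; measures binding of labelled protein to compounds printed on the slide; score merges feature fluorescence at 667 nm with signal-to-noise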
# [18] = probe aNog binding to arrayed compounds – biochemical, biotinylated probe, 635/667 nm fluorescence, primary screen (AID 1115); settings: small-molecule microarray, higher = more signal;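 also: probe is biotinylated aNog protein used at 0.15 µg/mL for 1 h at 4 C; z-score combines 667 nm fluorescence of each spot with its signal to noise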
# [19] = molecular target: Torsin-1A-interacting protein 1 (Homo sapiens) (UniProt Q5JTV8); assay: compound microarray binding of lysate hLAP1 – cell lysate, small-molecule microarray, COS7 lysate, 635/667 nm fluorescence, primary screen (AID 1116); settings: 635 nm fluorescence, higher = more signal
# [20] = molecular target: Alpha-bungarotoxin (Bungarus multicinctus) (UniProt P60615); assay: compounds binding labelled alpha-BTX control protein – biochemical, small-molecule microarray, Alexa647 label, 635/667 nm fluorescence, artefact control for SMM control protein annotation, profiling panel (AID 1117); settings: alpha-BTX-A647 binding fluorescence, higher = more signal
# Chain of Alpha-bungarotoxin (Bungarus multicinctus) (P60615 whole entry, looked up): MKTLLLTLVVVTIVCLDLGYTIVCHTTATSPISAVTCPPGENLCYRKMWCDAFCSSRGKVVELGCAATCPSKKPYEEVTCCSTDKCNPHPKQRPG
# Chain of Follistatin-related protein 3 (Homo sapiens) (O95633 whole entry, looked up): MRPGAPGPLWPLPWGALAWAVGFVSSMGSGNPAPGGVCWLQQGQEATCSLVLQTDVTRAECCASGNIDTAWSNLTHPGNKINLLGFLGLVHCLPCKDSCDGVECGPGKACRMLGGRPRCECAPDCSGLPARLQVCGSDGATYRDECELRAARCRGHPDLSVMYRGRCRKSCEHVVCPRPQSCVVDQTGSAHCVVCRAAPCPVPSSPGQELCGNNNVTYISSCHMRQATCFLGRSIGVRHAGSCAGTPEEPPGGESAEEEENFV
# Chain of Torsin-1A-interacting protein 1 (Homo sapiens) (Q5JTV8 whole entry, looked up): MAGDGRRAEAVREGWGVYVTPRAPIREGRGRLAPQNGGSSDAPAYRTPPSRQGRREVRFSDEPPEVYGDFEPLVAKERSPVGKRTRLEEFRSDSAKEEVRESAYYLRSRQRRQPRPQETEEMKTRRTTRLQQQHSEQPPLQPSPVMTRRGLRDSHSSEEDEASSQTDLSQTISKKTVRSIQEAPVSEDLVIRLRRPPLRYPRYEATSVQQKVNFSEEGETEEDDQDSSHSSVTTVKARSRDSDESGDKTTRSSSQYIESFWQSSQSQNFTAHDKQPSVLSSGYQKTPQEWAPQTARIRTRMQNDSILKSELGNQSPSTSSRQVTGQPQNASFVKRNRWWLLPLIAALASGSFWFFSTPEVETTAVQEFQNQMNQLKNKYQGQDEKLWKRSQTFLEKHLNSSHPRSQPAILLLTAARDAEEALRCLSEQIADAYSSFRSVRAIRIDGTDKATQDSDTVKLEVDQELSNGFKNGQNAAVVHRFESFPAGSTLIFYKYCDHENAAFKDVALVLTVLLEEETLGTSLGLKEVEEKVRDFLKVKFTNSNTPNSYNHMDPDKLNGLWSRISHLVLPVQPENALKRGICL
# Chain of Epidermal growth factor receptor (Homo sapiens) (P00533 whole entry, looked up): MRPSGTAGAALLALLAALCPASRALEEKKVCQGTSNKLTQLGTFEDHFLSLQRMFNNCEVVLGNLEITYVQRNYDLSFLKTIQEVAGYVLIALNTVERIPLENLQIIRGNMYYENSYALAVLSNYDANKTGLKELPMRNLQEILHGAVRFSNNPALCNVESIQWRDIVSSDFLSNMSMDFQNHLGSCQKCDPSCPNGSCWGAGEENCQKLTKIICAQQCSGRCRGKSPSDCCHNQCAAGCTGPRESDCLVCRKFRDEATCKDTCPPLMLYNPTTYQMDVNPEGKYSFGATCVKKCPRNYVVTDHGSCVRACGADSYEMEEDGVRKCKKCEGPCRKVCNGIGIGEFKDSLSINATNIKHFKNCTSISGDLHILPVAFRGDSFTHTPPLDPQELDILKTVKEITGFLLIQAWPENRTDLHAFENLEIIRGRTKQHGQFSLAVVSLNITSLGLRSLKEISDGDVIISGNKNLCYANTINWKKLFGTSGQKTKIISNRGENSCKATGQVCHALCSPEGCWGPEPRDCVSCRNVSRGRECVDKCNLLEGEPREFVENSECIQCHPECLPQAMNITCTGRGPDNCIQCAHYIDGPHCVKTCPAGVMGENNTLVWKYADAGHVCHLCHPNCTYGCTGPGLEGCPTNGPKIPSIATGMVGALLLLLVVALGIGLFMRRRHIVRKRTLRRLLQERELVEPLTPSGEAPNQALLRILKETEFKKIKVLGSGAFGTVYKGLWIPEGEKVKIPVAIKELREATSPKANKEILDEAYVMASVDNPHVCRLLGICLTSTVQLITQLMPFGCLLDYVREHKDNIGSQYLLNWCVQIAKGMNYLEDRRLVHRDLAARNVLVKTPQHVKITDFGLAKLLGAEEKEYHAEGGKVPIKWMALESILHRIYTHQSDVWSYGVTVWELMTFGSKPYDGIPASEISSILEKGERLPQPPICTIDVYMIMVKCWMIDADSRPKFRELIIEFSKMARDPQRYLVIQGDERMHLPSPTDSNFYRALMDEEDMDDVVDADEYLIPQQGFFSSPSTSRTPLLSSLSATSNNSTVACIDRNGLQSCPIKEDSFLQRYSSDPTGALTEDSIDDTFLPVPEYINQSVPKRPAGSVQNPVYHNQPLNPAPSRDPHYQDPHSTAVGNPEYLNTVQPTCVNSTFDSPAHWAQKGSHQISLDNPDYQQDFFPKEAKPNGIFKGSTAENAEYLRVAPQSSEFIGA
# Chain of Dickkopf-related protein 1 (Homo sapiens) (O94907 whole entry, looked up): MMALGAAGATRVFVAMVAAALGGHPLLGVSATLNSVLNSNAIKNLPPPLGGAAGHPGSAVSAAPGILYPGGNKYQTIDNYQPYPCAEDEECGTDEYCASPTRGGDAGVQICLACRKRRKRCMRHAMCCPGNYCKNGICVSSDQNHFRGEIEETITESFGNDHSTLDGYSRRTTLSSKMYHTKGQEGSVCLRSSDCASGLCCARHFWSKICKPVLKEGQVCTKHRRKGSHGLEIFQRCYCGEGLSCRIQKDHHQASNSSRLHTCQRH
# Chain of Fibroblast growth factor 10 (Homo sapiens) (O15520 whole entry, looked up): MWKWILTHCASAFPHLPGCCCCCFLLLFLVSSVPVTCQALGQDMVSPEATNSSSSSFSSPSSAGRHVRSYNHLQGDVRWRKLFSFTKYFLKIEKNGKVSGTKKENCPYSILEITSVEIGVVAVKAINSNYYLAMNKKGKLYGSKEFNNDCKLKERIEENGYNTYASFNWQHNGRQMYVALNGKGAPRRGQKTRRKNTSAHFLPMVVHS
# Chain of Left-right determination factor 2 (Homo sapiens) (O00292 whole entry, looked up): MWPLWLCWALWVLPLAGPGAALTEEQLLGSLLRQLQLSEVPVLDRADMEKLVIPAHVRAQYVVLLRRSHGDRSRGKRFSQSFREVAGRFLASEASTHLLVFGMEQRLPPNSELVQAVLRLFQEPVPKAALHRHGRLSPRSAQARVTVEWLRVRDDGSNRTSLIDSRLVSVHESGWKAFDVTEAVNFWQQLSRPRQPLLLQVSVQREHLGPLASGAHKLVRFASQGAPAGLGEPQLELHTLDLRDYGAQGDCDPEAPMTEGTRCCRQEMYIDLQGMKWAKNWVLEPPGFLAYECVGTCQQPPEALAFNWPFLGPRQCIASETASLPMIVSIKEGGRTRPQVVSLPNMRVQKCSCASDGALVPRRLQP
Structure (SMILES),composite z-score [1],composite z-score [2],composite z-score [3],z-score [4],composite z-score [5],composite z-score [6],composite z-score [7],composite z-score [8],composite z-score [9],composite z-score [10],composite z-score [11],z-score [12],composite z-score [13],composite z-score [14],composite z-score [15],composite z-score [16],composite z-score [17],composite z-score [18],composite z-score [19],composite z-score [20]
CCCCCN1CC=CC23O[C@@H]4/C=C\CCC(C)OC(=O)C4[C@H]2C(=O)N(CCCCCCO)[C@@H]3C1=O (stereo not given in full),1.44,-0.219,0.248,-0.833 (inactive),-0.381,-0.459,-0.434,-0.303,-0.397,1.13,0.342,0.499,-0.78,-0.384,0.369,-0.202,-0.0146,-0.12,0.171,-0.267
COCCOC(=O)N1C(=O)[C@@]2(c3cc(C#CCCO)ccc31)[C@H](c1ccccc1OCCO)N1[C@H](c3ccccc3)[C@H](c3ccccc3)OC(=O)[C@H]1[C@@H]2C(=O)N1CCCCCCC1,1.69,2.28,1.36,-0.532 (inactive),0.743,1.08,0.965,1.53,1.31,1.6,1.4,-2.25,0.994,2.58,1.09,0.495,1.94,2.8,3.04,2.2
CC(=O)n1cc(C(O)C2C=CC3C(=O)N(c4ccccc4)C(=O)C3N2Nc2ccc(C(C)C)cc2)c2ccccc21 (stereo not given),1.17,0.389,0.883,0.811 (inactive),0.881,1.1,0.281,0.766,0.076,1.02,0.656,-0.909,-0.0688,2.53,1.38,-0.0394,0.0328,1.41,1.68,1.6
COCC1C2CC[C@H]3C(OCc4ccc(OC)cc4)OC[C@]4(C)[C@H]3C2=C(CN4C(=O)OC(C)(C)C)[C@H](C)C1COC (stereo not given in full),0.852,0.319,0.482,-1.98 (inactive),1.11,1.32,0.418,1.16,0.207,0.752,1.4,-0.733,0.366,2.47,0.671,-0.0134,0.0898,-0.373,0.782,1.14
COCCOC(=O)N1C(=O)[C@@]2(c3cc(C#CCNC(N)=O)ccc31)[C@H](c1ccc(O)cc1)N1[C@H](c3ccccc3)[C@H](c3ccccc3)OC(=O)[C@H]1[C@@H]2C(N)=O,-0.583,-0.224,0.444,0.00136 (inactive),-1.62,-1.32,-1.9,-2.16,-1.86,-1.08,-0.8,-0.101,-2.24,-0.747,0.502,-0.377,-0.378,-0.0585,-0.448,-2.27
COCC(=C=CC[C@H](O)c1cccc(OCCO)c1)C[C@H](O)COCc1ccccc1,1.66,0.39,-0.121,0.13 (inactive),1.17,0.677,-0.751,0.0438,-0.529,1.03,0.768,-0.754,-0.35,-0.238,-0.135,0.0037,0.191,-0.0863,1.58,-0.363
CO[C@H]1O[C@H](CO)[C@@H](OC(=O)Nc2cccc(F)c2)[C@H](OC(=O)Nc2ccccc2-c2ccccc2)[C@H]1OC(=O)Nc1ccccc1-c1ccccc1,1.26,0.255,0.735,4.28 (inactive),1.46,1.33,0.321,1.3,0.585,0.664,1.48,-3.82,0.494,0.88,-0.305,0.0692,-0.0977,0.895,1.09,0.816
Cc1ccc(C(C)CC(O)C2C=CC3C(=O)N(c4ccccc4)C(=O)C3N2Nc2ccc(C#N)cc2)o1 (stereo not given),0.966,0.846,0.539,3.02 (inactive),1.12,1.08,0.202,0.913,-0.0435,0.607,1.42,0.0453,0.168,1.48,0.314,-0.0044,0.138,0.526,1.16,1.17
C=C(COC)/C(=C/C[C@@H](OC(=O)c1ccncc1)c1ccccc1OCCO)c1cc(C(=O)OC)ccc1OC,-0.979,-0.0241,0.445,2.66 (inactive),-0.0528,-0.628,-0.796,-0.354,-0.276,0.845,-0.553,-2.5,-0.934,-0.188,-0.66,-0.107,-0.0849,0.0471,0.332,-0.626
Cc1ccc(S[C@]2(C(=O)NCc3ccccc3)CC(=O)N(Cc3cc(C(F)(F)F)cc(C(F)(F)F)c3)[C@@H]2c2ccc(CO)cc2I)cc1,-0.466,0.664,1.22,-1.21 (inactive),-1.31,-0.714,-1.78,-0.203,-1.54,1.02,-0.262,-0.861,-1.24,-0.36,0.585,-0.228,-0.319,-0.216,0.0893,-1.05
CN1C(=O)C2C(C1=O)C1C=C(CCCO)C2C(c2cccs2)N1Cc1cc2c(cc1Br)OCO2 (stereo not given),0.989,0.738,0.377,-0.139 (inactive),0.922,1.34,0.424,1.49,0.373,1.51,1.44,-1.22,0.772,1.89,0.658,0.184,0.131,-0.373,2.29,1.7
Nc1cc(Br)ccc1C(=O)O,-0.0113,0.149,-0.155,-0.00991 (inactive),0.339,0.285,0.029,0.111,0.241,0.0301,-0.0633,-0.518,0.285,0.955,0.885,-0.0045,-0.0626,0.0558,0.0546,1.39
CCOC(=O)C[C@H]1[C@H](OC(=O)c2ccccc2-c2ccccc2)[C@@H](NC(=O)c2ccccc2)c2cc(OCCCO)ccc2N1C(=O)c1ccccc1,-0.242,0.0316,-0.375,0.0178 (inactive),0.645,0.459,-0.106,0.284,0.169,0.169,0.374,-0.843,0.345,0.114,0.148,-0.0425,-0.0146,-0.0926,-0.244,0.0475
COc1cc(CO)cc(I)c1O[C@H]1C=C(C(=O)NCCO)C[C@@H](NCC2CCCCC2)[C@@H]1O,0.587,-0.155,-0.103,-0.47 (inactive),0.536,0.0102,0.151,0.607,0.502,0.328,0.552,-1.58,0.392,-0.11,-0.197,-0.0512,0.0639,-0.319,0.164,0.394
O=C(NCC(O)CO)[C@@]1(CCS(=O)(=O)c2ccccc2)COC(c2ccc(OCCCO)cc2)=N1 (stereo not given in full),1.13,1.07,1.16,0.475 (inactive),0.655,-0.454,-0.375,-0.199,-0.522,0.877,1.38,-0.119,-0.412,1.25,1.09,0.0944,0.385,1.81,2.48,2.58
C=CCC(OC(C)=O)[C@@H]1[C@@H](N(Cc2cccc3ccccc23)C(=O)c2cccc3ccccc23)c2cc(OCCCO)ccc2N1C(=O)c1ccc2ccccc2c1 (stereo not given in full),-0.131,0.0281,0.0611,-0.888 (inactive),0.523,-0.0993,0.187,0.423,0.226,1.41,0.475,-0.351,0.156,-0.0677,0.476,-0.0748,0.0494,0.185,0.184,0.0426
C=C(/C(=C/C[C@H](OC(=O)c1ccncc1)c1ccccc1OCCO)c1cnc2ccccc2c1)C(C)C,1.06,-0.117,0.37,0.82 (inactive),1.47,1.06,1.15,1.59,1.07,1.72,1.41,-2.63,1.05,0.547,-0.558,0.0374,0.172,-0.0809,0.358,1.73
CCOC(=O)C[C@H]1[C@H](OC(=O)c2ccccc2-c2ccccc2)[C@@H](NC(=O)c2ccc3ccccc3n2)c2cc(OCCCO)ccc2N1C(=O)c1ccccc1,0.459,-0.269,-0.46,-0.407 (inactive),0.526,0.45,0.575,0.581,0.499,0.0428,1.29,-1.7,0.487,-0.0187,-0.457,-0.0519,-0.248,-0.347,0.291,0.414
C=CCC(OC(C)=O)[C@@H]1[C@@H](N(Cc2cccc3ccccc23)C(=O)Cc2ccc(F)cc2)c2cc(OCCCO)ccc2N1C(=O)c1ccc(-c2ccccc2)cc1 (stereo not given in full),-0.171,0.592,0.976,-0.312 (inactive),-0.219,-0.502,-0.304,0.047,-0.506,1.45,-0.658,-1.09,-0.197,-0.573,0.992,-0.236,-0.0035,0.0812,0.171,-0.395
CC(C)CCC[C@@H](C)[C@H]1CC[C@@]2(C)C3=C(CC[C@]12C)[C@@]1(C)CC[C@H](OC(=O)c2ccccc2)C(C)(C)C1CC3 (stereo not given in full),0.238,-0.279,-0.501,-1.54 (inactive),0.155,0.21,0.375,0.429,0.61,-0.0754,0.359,-0.313,0.593,-0.0989,-0.647,-0.124,-0.414,-0.0252,-0.251,0.261
